MITF TRPM1 inh = inhibitors of MITF-driven TRPM1 promoter in melanoma cells | inhibition, % at 12.5 µM | hit rate 0.83% among 330,000 | SK-MEL-5 TRPM1 promoter luciferase, 24 h;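 active = mean inhibition across replicates of 60% or more, whatever share of single replicates reaches that level; inconclusive = some that reach 60%, reason not given; inactive = mean inhibition across replicates below 60%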
Peg3 promoter = Peg3 promoter activity inhibition; hit rate 1.7% among 360,000; AID 588405; inhibition, % at 20 µM; HeLa PEG-Prom luciferase reporter, luminescence, overnight;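 active = inhibition of at least 50% at 20 µM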
HIF-2a block = inhibitors of HIF-2a. inhibition, % at 18.8 µM. 786-0 RCC cells HIF-2a reporter, luciferase luminescence, overnight. AID 624352. hit rate 0.72% among 360,000;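 active = inhibition of the luminescence signal of 40% or more relative to plate controls, in a single-dose primary screen at 18.75 µM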
CF NFkB inh = cystic fibrosis NF-kB activation inhibition | KKLEB NF-kB-GFP reporter, PAF-induced, GFP fluorescence overnight | inhibition, % at 5 µM | hit rate 0.86% among 360,000 | AID 588850;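 active = at least 50% inhibition at 5 µM, scaled per plate between neutral and stimulator controls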;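 also: PAF is a Pseudomonas aeruginosa culture filtrate used as stimulus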
KKLEB cytotox = CF airway cell cytotoxicity counter-screen; activity change (cytotoxicity), % at 5 µM; KKLEB CF airway cells viability, ATPlite luminescence, overnight; stronger effect = lower value; cells stimulated with P. aeruginosa culture filtrate; hit rate 0.36% among 360,000; AID 602141;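 active = corrected activity change at or below -50% at 5 µM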
Shn3 inh set2 = Schnurri-3 reporter inhibition in Clone20 osteoblasts; hit rate 0.52% among 360,000; inhibition, % at 12.5 µM; Clone20 osteoblast Shn3 3'UTR firefly luciferase, 24 h;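 active = mean inhibition of at least 75% with every replicate also reaching 75%; inconclusive = mean inhibition at least 75% but some replicate below; inactive = mean inhibition below 75%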
Of the large screens only hits and unclear results are named; the others gave an inactive call. Sampled rows, rich in hits. Any-hit rate of the full collection: about 2.7%.

Fc1ccc(NC(=S)NC2CCN(Cc3ccccc3)CC2)cc1	none
COc1cccc(-c2nc3c(c(SCC(=O)N4CCOCC4)n2)Cc2c(CO)cnc(C)c2O3)c1	Peg3 promoter 59
CCOC(=O)c1sc(NC(=O)CCCCCN2C(=O)c3cccc4cccc(c34)C2=O)nc1C	MITF TRPM1 inh 66.9, KKLEB cytotox -53.3
Cc1cccc(-c2nc3c(c(SCC(=O)N4CCOCC4)n2)Cc2c(CO)cnc(C)c2O3)c1	Peg3 promoter 68
CC1(C)CC2(C)OC2C2(C1)N=NC(=Nc1ccccc1)O2 (stereo unspecified)	Peg3 promoter 73 (no result: MITF TRPM1 inh)
CCCC(=O)NC(c1ccc(OC)cc1)c1c(O)ccc2ccccc12 (stereo unspecified)	none
COc1ccc2c(c1)N(C)/C(=C/c1cccc[n+]1C)S2	Peg3 promoter 64
C=CC[n+]1c(-c2ccc(OC)c(OC)c2)csc1NNC(=O)Nc1ccccc1	Shn3 inh set2 90
CC1=NOC(=O)/C1=C\c1ccc(-c2ccc(Cl)cc2Cl)o1	MITF TRPM1 inh 73, Peg3 promoter 108, HIF-2a block 56
O=C(CCN1C(=O)/C(=C/c2ccccc2Cl)SC1=S)N1CCCC1	Peg3 promoter 73.4, CF NFkB inh 53.2
O=C(NC(c1ccccc1)c1ccc2ccccc2n1)C1CCN(Cc2ccc(Cl)c(Cl)c2)CC1 (stereo unspecified)	none (no result: MITF TRPM1 inh)
COc1ccc(-c2cc(C(=O)NCc3ccc(F)cc3)[nH]n2)c(C)c1	none (no result: MITF TRPM1 inh)
COc1ccccc1-c1csc(C(O)c2ccc(F)c(F)c2)n1 (stereo unspecified)	none (no result: MITF TRPM1 inh)
O=C(Nc1nc2ccccc2[nH]1)c1ccc([N+](=O)[O-])cc1	none
CCc1nc2c(OCCC3CCCCC3)cccn2c1N(C)C(=O)c1cccs1	none (no result: MITF TRPM1 inh)
CCN(CC)CC(O)Cn1c(C)c(-c2ccccc2)c2cc([N+](=O)[O-])ccc21 (stereo unspecified)	Peg3 promoter 75
O=[N+]([O-])c1ccc(Sc2cccc[n+]2[O-])c2nonc12	MITF TRPM1 inh 100, Peg3 promoter 111, HIF-2a block 91, CF NFkB inh 84, KKLEB cytotox -97, Shn3 inh set2 98
COC(=O)c1ccccc1NC(=O)Nc1ccc(C(=O)N2CCCC2)cc1	Peg3 promoter 58
CCN1CCN(c2ccc(S(=O)(=O)N3CCCCC3)cc2NC(=O)c2ccc([N+](=O)[O-])s2)CC1	MITF TRPM1 inh 85, Peg3 promoter 64
CCOC(=O)[C@]12CCCC=C1N(Cc1ccc3c(c1)OCO3)C(=O)[C@H](CC(=O)NCC13CC4CC(CC(C4)C1)C3)C2	none (no result: MITF TRPM1 inh, Peg3 promoter, CF NFkB inh, KKLEB cytotox, Shn3 inh set2)
Cc1ccc(NC(=O)Cn2c(O)c(N=NC(N)=O)c3ccccc32)cc1	none
CCN(CC)S(=O)(=O)c1cccc(C(=O)N/N=C/c2ccc([N+](=O)[O-])o2)c1	MITF TRPM1 inh 85
O=C1NC[C@H](Cc2ccccc2)N(C[C@@H]2CCCN2C[C@H](Cc2ccc(O)cc2)N2C[C@H](Cc3ccccc3)N(CCc3ccccc3)C(=O)C2=O)C1=O	none (no result: MITF TRPM1 inh, Peg3 promoter, CF NFkB inh, KKLEB cytotox, Shn3 inh set2)
C=CCN=C1NN=C(c2cc(C)n(CCOC)c2C)CS1	HIF-2a block 46.7
O=C1c2cc([N+](=O)[O-])cc3cc([N+](=O)[O-])cc(c23)C(=O)N1c1ccccn1	MITF TRPM1 inh 82
S=C(Nc1ccc(Cl)c(Cl)c1)NC1CCN(Cc2ccccc2)CC1	Peg3 promoter 93
O=S(=O)(c1ccc(Cl)cc1)N1CCN(Cc2ccncc2)CC1	none
COCCNC(=O)C1(C)CCN(C(=O)c2sc(-c3ccccc3)nc2C)C1 (stereo unspecified)	none (no result: MITF TRPM1 inh)
COC1=C(c2ccccc2)C(=O)c2ccccc2C1=O	MITF TRPM1 inh 75
CC(C)c1ccccc1NC(=O)Nc1nc(C(N)Cc2ccc(C(F)(F)F)cc2)cs1 (stereo unspecified)	Peg3 promoter 108, Shn3 inh set2 98 (no result: MITF TRPM1 inh)
CCC(=O)Nc1cc(ON=C(C)C)cc([N+](=O)[O-])c1	none
COc1ccc(C#Cc2c(-c3ccsc3)oc3ccc(N4CCOCC4)cc23)cc1	none
Cn1cc([C@]2(O)C(=O)Nc3c(F)cccc32)c2ccccc21	none (no result: MITF TRPM1 inh, Peg3 promoter, CF NFkB inh, KKLEB cytotox, Shn3 inh set2)
CN(C)c1ncnc2c1ncn2[C@H]1CN(C2CCCC2)C[C@@H](CO)O1	none (no result: MITF TRPM1 inh)
C/C(=N\Nc1ccc(C(=O)c2c(C)cc3ccccn23)cc1[N+](=O)[O-])c1ccc(O)cc1	CF NFkB inh 69, KKLEB cytotox -62
CN1CCN(Cc2nc3ccccc3c(=O)n2Cc2nc(-c3ccc([N+](=O)[O-])cc3)cs2)CC1	MITF TRPM1 inh 66, Peg3 promoter 72
O=C(CCl)N1c2ccccc2CCc2ccccc21	MITF TRPM1 inh 75.2
CCCCCOc1ccc(Br)cc1/C(C)=N/NC1=NCCN1	MITF TRPM1 inh 70.0, Peg3 promoter 80.6, CF NFkB inh 51.8, Shn3 inh set2 inconclusive
O=C(CCCN1C(=O)/C(=C/c2ccc3c(c2)OCO3)SC1=S)Nc1ccc(C(=O)O)cc1	HIF-2a block 69
O=C1[C@@H]2Cc3c([nH]c4ccccc34)C(c3cccc(Br)c3)N2C(=O)CN1C1CCN(Cc2ccccc2)CC1 (stereo partly specified)	Peg3 promoter 96.0
CCOC(=O)[C@]12CCC=C1N(CCC1=CCCCC1)C(=O)[C@H](CC(=O)N1CCOCC1)C2	none (no result: MITF TRPM1 inh, Peg3 promoter, CF NFkB inh, KKLEB cytotox, Shn3 inh set2)
O=C(N/N=C/c1ccccn1)c1cc(-c2ccccc2)nc2ccccc12	Peg3 promoter 66 (no result: MITF TRPM1 inh)
CCn1c2ccccc2nc2cc3c(cc21)c(Cl)c(=O)c1ccccc13	Peg3 promoter 62, HIF-2a block 54, CF NFkB inh 81 (no result: MITF TRPM1 inh)
Cc1csc(CN(C)C(=O)CC2C(=O)NCCN2Cc2ccccc2C)n1 (stereo unspecified)	none (no result: MITF TRPM1 inh)
C/C=C/c1cccc(-c2nc(C(=O)NC3Cc4ccccc4C3)cc3c2[C@@H](CCO)N(C(C)=O)C3)c1	none (no result: MITF TRPM1 inh, Peg3 promoter, CF NFkB inh, KKLEB cytotox, Shn3 inh set2)
COc1cccc(CNC(=O)[C@@H]2CCCN2C(=O)[C@H]2CCCCN2C(=O)c2c(F)cccc2F)c1	none (no result: MITF TRPM1 inh, Peg3 promoter, CF NFkB inh, KKLEB cytotox, Shn3 inh set2)
O=C(Nc1ccccc1)OC[C@@H]1C=CS(=O)(=O)N1Cc1ccc(Br)cc1	none (no result: MITF TRPM1 inh)
CC(C)(C)C1CCc2sc(-c3nnc(CCl)o3)cc2C1 (stereo unspecified)	none
O=C(O)c1ccccc1NS(=O)(=O)c1cccc(-n2sc3ccccc3c2=O)c1	CF NFkB inh 86.3
O=C(Nc1c2ccccc2nc2ccccc12)C(Cl)(Cl)Cl	Peg3 promoter 96
O=C(Nc1cccc(/C=C/c2ccccn2)c1)c1ccc(-n2cncn2)c([N+](=O)[O-])c1	none
O=C(NCC(F)(F)F)c1[nH]c(C(F)(F)F)nc1-c1ccccc1	none (no result: MITF TRPM1 inh)
CN(C)S(=O)(=O)c1cccc(NC(=O)c2cccc(S(=O)(=O)N3CCc4ccccc43)c2)c1	Shn3 inh set2 92 (no result: MITF TRPM1 inh)
CN1CCCCC1(C)C(=O)NCc1cc(Cl)ccc1F (stereo unspecified)	none (no result: MITF TRPM1 inh)

From PubChem
